Measured values as given in PubChem BioAssay (NCATS).
Inconclusive results are not listed. A call without a number means that no potency is given here. Active and inactive are the calls of the source. Unless noted, the call rests on the fitted dose curve; in most records, active means well fitted curve in the direction sought with a large enough effect; inconclusive means small, poorly fitted or top-dose-only effect, or another doubt; inactive means no such curve, though single readings can be large; an effect the other way counts as inactive or inconclusive.

Key:
[1] = qHTS for differential inhibitors of proliferation of Plasmodium falciparum line D10 (AID 1877);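 further: parasites grown with compound for 72 h before DNA staining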; further: potency means the concentration at half of the fitted maximal effect
[2] = qHTS for differential inhibitors of proliferation of Plasmodium falciparum line Dd2 (AID 1882); details: Potency: Plasmodium falciparum Dd2 proliferation inhibition; further: nearly all actives have a fitted effect of over 65% in size; further: potency means the concentration at half of the fitted maximal effect
Procedure, shortened: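 Dd2-infected erythrocytes (0.3% parasitemia, 2.5% hematocrit final) incubated with compound 72 h at 37 C, 5% CO2; lysed with saponin/Triton buffer containing SYBR Green I, incubated overnight in the dark, then read by fluorescence (485/535 nm). Normalized to 0.29 uM artemisinin and DMSO.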

[3] = qHTS for differential inhibitors of proliferation of Plasmodium falciparum line W2 (AID 1883); details: Potency: Plasmodium falciparum W2 proliferation inhibition;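 further: parasites grown with compound for 72 h before lysis and staining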; further: potency means the concentration at half of the fitted maximal effect
[4] = qHTS for differential inhibitors of proliferation of Plasmodium falciparum line HB3 (AID 1886); details: Potency: Plasmodium falciparum HB3 proliferation inhibition;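 further: parasites grown with compound for 72 h before SYBR Green readout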; further: potency means the concentration at half of the fitted maximal effect
[5] = qHTS Assay for Modulators of Human Peripheral Myelin Protein 22 (PMP22) Expression/Activity (AID 1967; active means well fitted curve in the direction sought with a large enough effect in the signal ratio; the % refers to the signal ratio)
Procedure, shortened: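 Quantitative HTS in a mouse Schwann cell line expressing dual click beetle luciferases: Pmp22 promoter (green) and control EF-alpha promoter (red). After 24h treatment, corrected green/red signal ratio gave %Activity relative to untreated cells.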

[6] = target: ATP-dependent DNA helicase Q1 (Homo sapiens) (UniProt P46063); assay: qHTS Validation Assay for Inhibitors of RecQ-Like Dna Helicase 1 (RECQ1) (AID 2353)
Procedure, shortened: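 50 nM RECQ1T1 preincubated 15 min with compound in Tris pH 8.0 buffer with MgCl2, DTT, Tween-20 and 2.5 ug/ml poly(dI-dC); started with 200 nM TAMRA/BHQ-2 forked duplex and 2 mM ATP. Unwinding read as fluorescence (525/598 nm), two reads 2 h apart.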

[7] = target: Ferritin light chain (Equus caballus) (UniProt P02791); assay: qHTS Validation Assay for Identification of Novel General Anesthetics (AID 2323); further: series mostly up to about 77 µM
Procedure, shortened: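 Apoferritin from horse spleen (10 uM) was mixed with 1-aminoanthracene at 50% saturation in PBS, then compounds were added. After 10 min at room temperature, fluorescence was read (ex 380 nm, em 535 nm) and normalized to free-probe and complex controls.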

[8] = target: RecQ-like DNA helicase BLM (Homo sapiens) (UniProt P54132); assay: qHTS Validation Assay for Inhibitors of Bloom's syndrome helicase (BLM) (AID 2364)
Procedure, shortened: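 Forked 20-bp duplex substrate (200 nM, TAMRA/BHQ-2) plus 2 mM ATP added after 15 min compound preincubation with 50 nM enzyme, pH 8.0, poly(dI-dC) 2.5 ug/ml. Strand separation followed by fluorescence (525/598 nm) over 2 h, normalized to enzyme-free and DMSO controls.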

Sequence of ATP-dependent DNA helicase Q1 (Homo sapiens) (P46063 whole entry, looked up): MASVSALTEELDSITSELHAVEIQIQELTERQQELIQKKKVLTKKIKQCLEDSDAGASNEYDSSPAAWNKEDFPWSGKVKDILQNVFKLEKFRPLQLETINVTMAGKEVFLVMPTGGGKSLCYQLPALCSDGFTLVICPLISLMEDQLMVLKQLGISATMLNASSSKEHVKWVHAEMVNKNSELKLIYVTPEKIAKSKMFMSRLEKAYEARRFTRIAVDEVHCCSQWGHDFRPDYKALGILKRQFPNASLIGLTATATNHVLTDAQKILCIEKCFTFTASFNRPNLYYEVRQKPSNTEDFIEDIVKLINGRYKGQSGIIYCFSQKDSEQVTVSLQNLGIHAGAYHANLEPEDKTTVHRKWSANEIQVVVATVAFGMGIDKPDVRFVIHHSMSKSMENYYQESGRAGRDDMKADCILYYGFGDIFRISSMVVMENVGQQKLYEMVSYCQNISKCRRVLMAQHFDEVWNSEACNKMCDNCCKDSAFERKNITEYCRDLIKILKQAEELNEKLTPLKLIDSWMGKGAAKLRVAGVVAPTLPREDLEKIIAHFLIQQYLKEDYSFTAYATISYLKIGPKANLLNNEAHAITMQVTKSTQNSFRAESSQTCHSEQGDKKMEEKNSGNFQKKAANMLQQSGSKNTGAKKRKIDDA
Sequence of RecQ-like DNA helicase BLM (Homo sapiens) (P54132 whole entry, looked up): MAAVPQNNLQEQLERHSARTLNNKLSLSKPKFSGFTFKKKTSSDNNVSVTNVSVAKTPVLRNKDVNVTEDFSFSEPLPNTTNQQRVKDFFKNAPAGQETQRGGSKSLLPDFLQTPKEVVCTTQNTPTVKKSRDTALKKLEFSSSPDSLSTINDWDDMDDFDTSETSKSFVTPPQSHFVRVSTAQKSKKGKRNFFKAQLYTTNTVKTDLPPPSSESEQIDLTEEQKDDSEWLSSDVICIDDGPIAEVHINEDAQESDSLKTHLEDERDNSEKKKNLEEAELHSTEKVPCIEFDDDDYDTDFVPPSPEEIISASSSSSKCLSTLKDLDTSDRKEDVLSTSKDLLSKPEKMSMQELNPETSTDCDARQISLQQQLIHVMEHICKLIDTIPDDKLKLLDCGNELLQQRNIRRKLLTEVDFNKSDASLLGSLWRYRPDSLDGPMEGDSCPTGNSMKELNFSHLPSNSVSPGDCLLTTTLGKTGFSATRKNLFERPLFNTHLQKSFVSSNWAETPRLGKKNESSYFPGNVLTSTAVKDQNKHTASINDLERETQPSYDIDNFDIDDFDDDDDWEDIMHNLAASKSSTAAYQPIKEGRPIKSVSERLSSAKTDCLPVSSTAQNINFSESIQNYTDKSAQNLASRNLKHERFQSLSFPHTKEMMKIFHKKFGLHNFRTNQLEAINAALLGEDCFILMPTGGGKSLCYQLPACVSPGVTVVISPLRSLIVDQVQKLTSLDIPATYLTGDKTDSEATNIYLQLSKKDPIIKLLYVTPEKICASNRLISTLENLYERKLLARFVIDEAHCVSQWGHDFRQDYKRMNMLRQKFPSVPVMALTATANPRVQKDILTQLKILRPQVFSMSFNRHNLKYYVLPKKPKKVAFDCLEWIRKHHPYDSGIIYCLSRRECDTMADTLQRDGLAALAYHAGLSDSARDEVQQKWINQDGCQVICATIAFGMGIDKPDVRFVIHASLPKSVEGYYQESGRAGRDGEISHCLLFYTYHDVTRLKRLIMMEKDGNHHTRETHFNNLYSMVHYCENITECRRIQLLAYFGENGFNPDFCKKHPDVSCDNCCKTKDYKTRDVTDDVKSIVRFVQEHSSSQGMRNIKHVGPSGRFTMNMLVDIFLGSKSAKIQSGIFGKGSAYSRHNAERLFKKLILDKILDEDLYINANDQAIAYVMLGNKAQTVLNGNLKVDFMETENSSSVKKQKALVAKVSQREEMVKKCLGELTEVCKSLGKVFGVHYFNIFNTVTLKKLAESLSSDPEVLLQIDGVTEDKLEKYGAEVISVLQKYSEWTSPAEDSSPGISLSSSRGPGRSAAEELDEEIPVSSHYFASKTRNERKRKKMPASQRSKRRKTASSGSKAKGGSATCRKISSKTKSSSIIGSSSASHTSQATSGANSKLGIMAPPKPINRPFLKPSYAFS
Sequence of Ferritin light chain (Equus caballus) (P02791 2-175 limits assumed): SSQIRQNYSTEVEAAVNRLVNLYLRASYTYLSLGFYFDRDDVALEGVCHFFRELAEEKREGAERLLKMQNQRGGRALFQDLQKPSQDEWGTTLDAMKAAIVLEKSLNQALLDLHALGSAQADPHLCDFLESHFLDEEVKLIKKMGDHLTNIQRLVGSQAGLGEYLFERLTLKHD

SMILES	Potency [1]	Potency [2]	Potency [3]	Potency [4]	outcome [5]	Potency [6]	Potency [7]	Potency [8]
CCCCCCCCCCCCCCSCC(=O)O	inactive	inactive	inactive	inactive	inactive	inactive	–	–
c1ccc(CN2CCC3(CCCc4ccccc43)CC2)cc1	12.6 µM (active)	11.2 µM (active)	4.47 µM (active)	7.94 µM (active)	–	inactive	inactive	–
NCC(O)C1CCCCCCC1 (centres undefined)	inactive	8.91 µM (active)	3.16 µM (active)	inactive	–	inactive	inactive	–
CCN1C(=O)C=CC1=O	inactive	inactive	inactive	inactive	–	inactive	inactive	–
Cc1cccc(C)c1OCC(N)C(C)C (centres undefined)	inactive	4.47 µM (active)	0.708 µM (active)	inactive	–	inactive	inactive	–
NC(C(=O)N[C@@H]1C(=O)N2C(C(=O)O)=C(Cl)CS[C@H]12)c1ccccc1 (some centres undefined)	inactive	inactive	inactive	inactive	–	inactive	inactive	–
CC(=O)NCCc1c[nH]c2ccc(O)cc12	inactive	inactive	inactive	inactive	–	inactive	inactive	–
N[C@H](C(=O)O)[C@H]1C[C@@H]1C(=O)O	inactive	inactive	inactive	inactive	–	inactive	inactive	inactive
N[C@@H](CS(=O)O)C(=O)O	inactive	inactive	inactive	inactive	–	inactive	inactive	inactive
CN1CCCC1CCOC(C)(c1ccccc1)c1ccc(Cl)cc1 (centres undefined)	11.2 µM (active)	10 µM (active)	2.51 µM (active)	5.01 µM (active)	–	inactive	inactive	–
CC(=O)/C(C)=N/O	inactive	inactive	inactive	inactive	–	inactive	inactive	–
N=C(N)c1ccccc1	inactive	inactive	inactive	inactive	–	inactive	inactive	–
O=C(O)C1CN(CCCP(=O)(O)O)CCN1 (centres undefined)	inactive	inactive	inactive	inactive	–	–	inactive	inactive
COC(=O)C(N)Cc1ccc(Cl)cc1 (centres undefined)	inactive	inactive	inactive	inactive	–	inactive	inactive	inactive
Cn1cc(C(F)(F)F)nc1-c1ccc(OCC(O)CNCCOc2ccc(O)c(C(N)=O)c2)cc1 (centres undefined)	3.16 µM (active)	inactive	10 µM (active)	5.62 µM (active)	–	inactive	inactive	inactive
CC(=O)[C@H]1CCC2C3CC=C4C[C@@H](OS(=O)(=O)O)CC[C@]4(C)C3CC[C@@]21C (some centres undefined)	inactive	inactive	inactive	inactive	–	inactive	inactive	inactive
N[C@H](C(=O)O)[C@H](O)C(=O)O	inactive	inactive	inactive	inactive	–	inactive	inactive	–
O=c1[nH]ccc2c(O)cccc12	inactive	inactive	inactive	inactive	–	inactive	inactive	–
CCOC(=O)C12CC1/C(=N/O)c1ccccc1O2 (centres undefined)	inactive	inactive	inactive	inactive	–	inactive	inactive	–
CN1C2CCC1CC(OC(c1ccccc1)c1ccccc1)C2 (centres undefined)	7.08 µM (active)	4.47 µM (active)	1.41 µM (active)	6.31 µM (active)	–	inactive	inactive	inactive
N=C(N)c1ccc(OCCCCCOc2ccc(C(=N)N)cc2)cc1 (tested in a mixture with another compound)	0.199 µM (active)	1 µM (active)	0.355 µM (active)	0.224 µM (active)	–	inactive	inactive	inactive
COc1ccc(CCN(C)CCc2ccc(OC)c(OC)c2)cc1OC	inactive	inactive	14.1 µM (active)	inactive	–	inactive	inactive	–
CC(C)C[C@H](NC(=O)[C@H](O)[C@H](N)Cc1ccccc1)C(=O)O	inactive	inactive	inactive	inactive	–	inactive	inactive	–
C[N+](C)(C)CC=O	inactive	inactive	inactive	inactive	–	inactive	inactive	–
COc1ccc(NC(=O)c2ccc(-c3ccc(-c4noc(C)n4)cc3C)cc2)cc1N1CCN(C)CC1	2.51 µM (active)	5.62 µM (active)	3.98 µM (active)	2.82 µM (active)	–	inactive	inactive	inactive
NC(=Nc1ccccc1)NC(=O)c1nc(Cl)c(N)nc1N	8.91 µM (active)	inactive	7.08 µM (active)	7.94 µM (active)	–	inactive	inactive	inactive
COc1ccc2c(c1)c(CC(=O)O)c(C)n2Cc1ccc(Cl)cc1	14.1 µM (active)	inactive	8.91 µM (active)	14.1 µM (active)	–	inactive	inactive	inactive
CSC(N)=NCCC[C@H](N)C(=O)O	inactive	inactive	inactive	inactive	–	inactive	inactive	inactive
